This is a sample that favours compounds with a hit; in the whole collection about 2.8% have one here.
CF NFkB block = blocks PAF-induced NF-kB reporter in cystic fibrosis cells | inhibition, % at 5 µM | KKLEB NF-kB-GFP reporter, GFP fluorescence overnight | 360,000 tested, 0.86% active | AID 588850;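 active = at least 50% inhibition at 5 µM, scaled per plate between neutral and stimulator controls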;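 note: PAF is a Pseudomonas aeruginosa culture filtrate used as stimulus; plate controls were PAF-stimulated DMSO wells for no effect and unstimulated DMSO wells for full effect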
MITF TRPM1 inh = inhibitors of MITF-driven TRPM1 promoter in melanoma cells | 330,000 tested, 0.83% active | AID 488899 | SK-MEL-5 TRPM1 promoter luciferase, 24 h | inhibition, % at 12.5 µM;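 active = mean inhibition across replicates of 60% or more, whatever share of single replicates reaches that level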
HIF-2a inh = blocks HIF-2a reporter activity. inhibition, % at 18.8 µM. 786-0 RCC cells HIF-2a reporter, luciferase luminescence, overnight. AID 624352. 360,000 tested, 0.72% active;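 active = inhibition of the luminescence signal of 40% or more relative to plate controls, in a single-dose primary screen at 18.75 µM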
Peg3 promoter = Peg3 promoter activity inhibition; inhibition, % at 20 µM; HeLa PEG-Prom luciferase reporter, luminescence, overnight; 360,000 tested, 1.7% active;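 active = inhibition of at least 50% at 20 µM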
Shn3 inh set2 = reduces Shn3 3'UTR luciferase signal in osteoblasts | inhibition, % at 12.5 µM | 360,000 tested, 0.52% active | Clone20 osteoblast Shn3 3'UTR firefly luciferase, 24 h;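 active = mean inhibition of at least 75% with every replicate also reaching 75%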;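 note: 0% = median of neutral control wells and 100% = pilot-screen positive control compound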
KKLEB tox = CF airway cell cytotoxicity counter-screen. activity change (cytotoxicity), % at 5 µM. AID 602141. KKLEB CF airway cells viability, ATPlite luminescence, overnight; stronger effect = lower value; cells stimulated with P. aeruginosa culture filtrate. 360,000 tested, 0.36% active;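 active = corrected activity change at or below -50% at 5 µM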
CF NFkB inh conf = CF NF-kB inhibition confirmation, single concentration; 1,300 tested, 64% active; KKLEB CF airway cells, PAF-induced NF-kB-GFP fluorescence, overnight; AID 602472; inhibition, % at 5 µM; shares compounds with CF NFkB block; in the data active = inhibition above about 40%;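 note: stimulus PAF is a Pseudomonas aeruginosa filtrate and not platelet activating factor; plate controls were DMSO wells with stimulus for no effect and unstimulated DMSO wells for full effect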
Mdm2 MdmX conf = Mdm2/MdmX (human) interaction inhibition, confirmed. shares compounds with HIF-2a inh. SaOS-2 split-luciferase Mdm2/MdmX complementation, luminescence. inhibition, % at 8 µM. 740 tested, 99% active. AID 504601;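 active = mean inhibition of the luminescence signal across two replicates at or above 26 percent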
Target sequence (O15151 whole entry, looked up): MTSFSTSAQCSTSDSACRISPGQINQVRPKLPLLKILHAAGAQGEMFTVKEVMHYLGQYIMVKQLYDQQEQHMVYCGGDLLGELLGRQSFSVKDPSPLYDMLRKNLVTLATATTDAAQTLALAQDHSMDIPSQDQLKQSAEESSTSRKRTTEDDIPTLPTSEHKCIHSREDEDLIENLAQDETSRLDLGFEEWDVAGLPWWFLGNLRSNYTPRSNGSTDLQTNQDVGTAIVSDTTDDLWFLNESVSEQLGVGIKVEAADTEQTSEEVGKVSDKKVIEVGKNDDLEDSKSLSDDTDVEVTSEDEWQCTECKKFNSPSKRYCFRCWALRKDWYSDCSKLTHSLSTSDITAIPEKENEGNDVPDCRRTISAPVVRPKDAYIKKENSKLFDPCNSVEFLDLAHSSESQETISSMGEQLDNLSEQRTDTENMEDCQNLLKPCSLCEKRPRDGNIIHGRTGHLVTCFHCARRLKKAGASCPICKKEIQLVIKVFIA
Target sequence (Q00987 whole entry, looked up): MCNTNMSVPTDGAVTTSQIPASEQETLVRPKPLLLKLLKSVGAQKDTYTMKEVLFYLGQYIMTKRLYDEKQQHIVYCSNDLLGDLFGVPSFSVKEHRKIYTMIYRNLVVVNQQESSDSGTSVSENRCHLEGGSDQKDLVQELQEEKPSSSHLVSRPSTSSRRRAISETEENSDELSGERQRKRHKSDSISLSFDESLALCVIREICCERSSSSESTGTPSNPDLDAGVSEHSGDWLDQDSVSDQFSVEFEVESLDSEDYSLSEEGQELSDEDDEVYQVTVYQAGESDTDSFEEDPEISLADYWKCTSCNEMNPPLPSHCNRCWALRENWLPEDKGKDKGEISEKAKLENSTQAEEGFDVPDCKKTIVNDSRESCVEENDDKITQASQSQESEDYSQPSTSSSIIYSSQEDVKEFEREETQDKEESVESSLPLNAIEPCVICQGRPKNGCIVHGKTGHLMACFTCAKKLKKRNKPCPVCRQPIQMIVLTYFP
HIF-2a inh conf = HIF-2a inhibition, single concentration confirmation; shares compounds with HIF-2a inh; 786-0 RCC cells, HIF-2a luciferase reporter luminescence, overnight; inhibition, % at 18.8 µM; 1,800 tested, 56% active; AID 651580;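 active = mean inhibition across four replicates of at least 40 percent at the single tested concentration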
HIF-1a cs = counter-screen for HIF-2a inhibitors: HIF-1a inhibition in MiaPaCa-2 cells; shares compounds with HIF-2a inh; MiaPaCa-2 HIF-1a luciferase reporter, desferoxamine, overnight; inhibition, % at 18.8 µM; 1,800 tested, 72% active;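 active = mean inhibition of the reporter signal across four replicates at the single tested dose of 50% or more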
* marks the source's active call; other numbers are inactive results.

Results for CCOC(=O)/C=C/C(=O)Nc1ccccc1-c1ccccc1NC(=O)/C=C/C(=O)OCC ?
CF NFkB block: 56*; MITF TRPM1 inh: 14; HIF-2a inh: 55*; Peg3 promoter: 70*; Shn3 inh set2: 64; KKLEB tox: -4; CF NFkB inh conf: -34; HIF-2a inh conf: 14; HIF-1a cs: 45

Results for COc1ccc(-c2cc(=O)oc3c(C)c(O)ccc23)cc1 ?
CF NFkB block: 83*; MITF TRPM1 inh: -9; HIF-2a inh: 17; Peg3 promoter: 40; Shn3 inh set2: -5; KKLEB tox: 15; CF NFkB inh conf: 92*; Mdm2 MdmX conf: 92*

What do the screens show for `O=C(O)c1ccc(COc2ccc3ccccc3c2)o1`?
CF NFkB block: -19; MITF TRPM1 inh: -36; HIF-2a inh: -139; Peg3 promoter: -113; Shn3 inh set2: -98; KKLEB tox: 0

How did Cc1cccc(/C=C(\c2nc3ccccc3[nH]2)S(=O)(=O)c2ccccc2)c1 do in these assays?
CF NFkB block: 55*; MITF TRPM1 inh: 86*; HIF-2a inh: 88*; Peg3 promoter: 112*; Shn3 inh set2: 93*; KKLEB tox: -25; CF NFkB inh conf: -179; HIF-2a inh conf: 92*; HIF-1a cs: 105*

What do the screens show for `CCn1cc(C(=O)NC(C)C)c(=O)c2cc(F)c(N3CCN(C(=O)c4ccco4)CC3)cc21`?
CF NFkB block: 4; MITF TRPM1 inh: 19; HIF-2a inh: 16; Peg3 promoter: 43; Shn3 inh set2: 15; KKLEB tox: 2

Results for N#C/C(=C\c1ccccc1[N+](=O)[O-])C(=O)NCc1ccccc1 ?
CF NFkB block: 4; MITF TRPM1 inh: -1; HIF-2a inh: 22; Peg3 promoter: 16; Shn3 inh set2: -4; KKLEB tox: -7

Results for O=C(c1ccc(S(=O)(=O)c2ccc(F)cc2)c([N+](=O)[O-])c1)N1CCCCCC1 ?
CF NFkB block: 54*; MITF TRPM1 inh: 48; HIF-2a inh: 53*; Peg3 promoter: 18; Shn3 inh set2: 92*; KKLEB tox: -21; CF NFkB inh conf: 39; HIF-2a inh conf: 3; HIF-1a cs: 49

Results for COCCn1c(C)cc(C(=O)CSc2ccc(NC(C)=O)cc2)c1C ?
CF NFkB block: 4; MITF TRPM1 inh: -19; HIF-2a inh: 11; Peg3 promoter: -169; Shn3 inh set2: -19; KKLEB tox: 0

Results for O=C(c1ccccc1)C(CCC(CN1CCOCC1)C(=O)c1ccccc1)CN1CCOCC1 (stereo not given) ?
CF NFkB block: 84*; MITF TRPM1 inh: 75*; HIF-2a inh: 76*; Peg3 promoter: 105*; Shn3 inh set2: 97*; KKLEB tox: -41; CF NFkB inh conf: -31; Mdm2 MdmX conf: 92*

How did COc1cc(C(=O)C(=O)c2ccc(OC)c(OC)c2)ccc1O do in these assays?
CF NFkB block: 28; MITF TRPM1 inh: -2; HIF-2a inh: 3; Peg3 promoter: 1; Shn3 inh set2: -10; KKLEB tox: -24

How did COc1ccc(C(=O)NCc2nnc(SCC(=O)NC3CCCC3)o2)cc1 do in these assays?
CF NFkB block: -28; MITF TRPM1 inh: -3; HIF-2a inh: 6; Peg3 promoter: 16; Shn3 inh set2: 11; KKLEB tox: 21

What do the screens show for `Cc1ccccc1NC(=O)Cc1nc(COC(=O)c2ccc(S(C)(=O)=O)c([N+](=O)[O-])c2)cs1`?
CF NFkB block: 77*; MITF TRPM1 inh: 73*; HIF-2a inh: 33; Peg3 promoter: 101*; Shn3 inh set2: inconclusive; KKLEB tox: -16; CF NFkB inh conf: 25; Mdm2 MdmX conf: 100*

Results for O=C(CN1C(=O)NC2(CCCC2)C1=O)Nc1ccc(F)c([N+](=O)[O-])c1 ?
CF NFkB block: -2; MITF TRPM1 inh: -1; HIF-2a inh: 22; Peg3 promoter: -2; Shn3 inh set2: 7; KKLEB tox: -15

How did CC(C)(C)c1ccc(C(=O)N2CCCCCC2=O)cc1 do in these assays?
CF NFkB block: 6; MITF TRPM1 inh: 81*; HIF-2a inh: 89*; Peg3 promoter: 35; KKLEB tox: -4; HIF-2a inh conf: 95*; HIF-1a cs: 82*

How did O=C(NCC1CC1)c1cc2c(c(-c3cccc(-c4ccccc4F)c3)n1)[C@@H](CCO)N(C(=O)CC1CC1)C2 do in these assays?
HIF-2a inh: 0

Results for O=C(c1ccc(S(=O)(=O)c2cccc(Cl)c2)c([N+](=O)[O-])c1)N1CCN(c2ccccn2)CC1 ?
CF NFkB block: 86*; MITF TRPM1 inh: 44; HIF-2a inh: 40*; Peg3 promoter: 53*; Shn3 inh set2: 69; KKLEB tox: -45; CF NFkB inh conf: -74; Mdm2 MdmX conf: 96*; HIF-2a inh conf: 25; HIF-1a cs: 85*

What do the screens show for `Cc1nc2ccccn2c1C(=O)/C=C/c1cccc([N+](=O)[O-])c1`?
CF NFkB block: 71*; MITF TRPM1 inh: 71*; HIF-2a inh: 75*; Peg3 promoter: 102*; Shn3 inh set2: -40; KKLEB tox: 1; CF NFkB inh conf: 2; HIF-2a inh conf: 2; HIF-1a cs: 33

What do the screens show for `CN1CCN(c2ccccc2NC(=O)c2cc3c(s2)-c2ccccc2OC3)CC1`?
CF NFkB block: 13; MITF TRPM1 inh: -13; HIF-2a inh: 2; Peg3 promoter: 8; KKLEB tox: -10

Results for Brc1ccc2ncnc(NCc3ccccc3)c2c1 ?
CF NFkB block: 75*; MITF TRPM1 inh: 4; HIF-2a inh: 25; Peg3 promoter: 13; Shn3 inh set2: 75; KKLEB tox: -38; CF NFkB inh conf: 81*; Mdm2 MdmX conf: 90*

What do the screens show for `COc1ccc(C)cc1NC(=O)COC(=O)c1ccc2c(c1)OCCO2`?
CF NFkB block: 4; MITF TRPM1 inh: -6; HIF-2a inh: -2; Peg3 promoter: 6; Shn3 inh set2: -22; KKLEB tox: 8

Screening results as filed in PubChem.
